# Test results as given in PubChem BioAssay.
# Records with an inconclusive call do not appear. Calls of active or inactive are those of the source. Unless noted, no cut-off is given here; in the data, nearly all actives have AC50 up to about 26 µM.
# Columns and labels:
# [1] = compounds altering viability of human ES cells (AID 493140; call rule not given here;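 note: cells exposed to compounds for four days before counting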); conditions: human embryonic stem cell survival screen; stronger effect = higher value
# [2] = molecular target: Mitogen-activated protein kinase 7 (Homo sapiens) (UniProt Q13164); experiment: Gal4-ERK5 driven luciferase induction – cell-based, HTS, primary screen (AID 1508626;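 active = luciferase signal above three times the same-plate solvent-only control wells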;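 note: luciferase driven by Gal4-ERK5 fusion binding five Gal4 sites before minimal TATA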); conditions: HeLa Gal4-ERK5 transactivation, 18 h, at 5 µM, stronger effect = higher value
# Mitogen-activated protein kinase 7 (Homo sapiens), sequence (Q13164 whole entry, looked up, the tested form may be a part): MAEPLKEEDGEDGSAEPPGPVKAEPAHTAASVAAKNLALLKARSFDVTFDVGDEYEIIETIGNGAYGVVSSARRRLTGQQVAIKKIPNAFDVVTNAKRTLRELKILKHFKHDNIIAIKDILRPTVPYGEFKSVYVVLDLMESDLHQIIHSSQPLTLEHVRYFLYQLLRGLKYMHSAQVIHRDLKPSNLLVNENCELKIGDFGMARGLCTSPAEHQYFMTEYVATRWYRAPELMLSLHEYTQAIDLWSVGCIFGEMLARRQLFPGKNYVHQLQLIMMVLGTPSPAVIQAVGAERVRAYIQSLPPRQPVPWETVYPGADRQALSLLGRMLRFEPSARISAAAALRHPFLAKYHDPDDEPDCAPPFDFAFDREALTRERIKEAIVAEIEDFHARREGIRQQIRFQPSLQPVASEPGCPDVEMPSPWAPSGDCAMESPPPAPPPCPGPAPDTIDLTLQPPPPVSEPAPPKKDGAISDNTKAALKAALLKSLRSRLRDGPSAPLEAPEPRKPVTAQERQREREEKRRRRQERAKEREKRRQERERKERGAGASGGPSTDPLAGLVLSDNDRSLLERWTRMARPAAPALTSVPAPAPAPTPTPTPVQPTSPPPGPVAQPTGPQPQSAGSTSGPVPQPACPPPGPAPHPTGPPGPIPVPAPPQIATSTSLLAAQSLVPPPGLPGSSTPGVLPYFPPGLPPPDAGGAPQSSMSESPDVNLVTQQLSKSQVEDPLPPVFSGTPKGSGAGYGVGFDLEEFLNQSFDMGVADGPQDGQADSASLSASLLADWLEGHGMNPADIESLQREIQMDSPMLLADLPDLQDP
# [3] = compounds altering circadian rhythm period length – cell-based, LOPAC library, luminescence reporter (AID 2774; call rule not given here;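 note: values are relative to mean of DMSO wells on each plate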); conditions: circadian reporter cells, at 7 µM, actives lie on both sides
# [4] = viability loss in pontine glioma line – cell-based, SU-DIPG-XXV, MIPE5.0, CellTiter-Glo, qHTS, dose response (AID 1347065); conditions: CellTiter-Glo ATP luminescence;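 note: cells exposed to compound for 48 hours before ATP readout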
# [5] = compounds altering HSF1 focus formation in cells – imaging, Selleck Cancer Library (AID 1347162; in the data active = plate-normalised HSF1 focus index below about 0.46); conditions: human cells, HSF1 nuclear foci imaging, at 10 µM; SSMD: measured here: HSF1 foci SSMD mean; cell count: measured here: cell number; plate-normalised HSF1 focus index: stronger effect = lower value
# [6] = growth inhibition of DIPG cells – cell-based, MIPE4.0 library, CellTiter-Glo luminescence, qHTS (AID 1347066; cut-off not given, nearly all actives have AC50 up to about 30 µM;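 note: cells exposed to compound for 48 hours before readout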); conditions: SU-DIPG-VI viability, CellTiter-Glo ATP luminescence
# [7] = viability loss in pontine glioma line – cell-based, SU-DIPG-XIII, MIPE4.0, CellTiter-Glo, qHTS, dose response (AID 1347061; cut-off not given, nearly all actives have AC50 up to about 37 µM;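 note: cells exposed to compound for 48 hours before readout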); conditions: CellTiter-Glo ATP luminescence
# [8] = viability loss in pontine glioma line – cell-based, SU-DIPG-XIII, MIPE5.0, CellTiter-Glo, qHTS, dose response (AID 1347064; cut-off not given, nearly all actives have AC50 up to about 23 µM;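 for AC50: cells exposed to compound for 48 hours before the viability read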); conditions: CellTiter-Glo ATP luminescence
# [9] = growth inhibition of DIPG cells – cell-based, MIPE5.0 library, qHTS (AID 1347068; cut-off not given, nearly all actives have IC50 up to about 30 µM); conditions: SU-DIPG-XXV viability
# [10] = JHH-DIPG-1 glioma cell viability, MIPE5.0 library, CellTiter-Glo luminescence, qHTS (AID 1347067); conditions: JHH-DIPG-1 glioma viability, CellTiter-Glo ATP luminescence;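 note: cells exposed to compound for 48 hours before readout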
structure (smiles),measurement,setting,value
CN1CCCN=C1/C=C/c1cccs1,survival,[1],25.8 (inactive)
NC(=O)c1ncn([C@@H]2O[C@H](CO)[C@@H](O)[C@H]2O)c1N,luciferase signal,[2],16 AU (inactive)
CC1=C(C)C(=O)C(CCCCC#CCCCC#CCO)=C(C)C1=O,period change,[3],-0.105 h (inactive)
C#Cc1cccc(Nc2ncnc3cc(OCCOC)c(OCCOC)cc23)c1,AC50,[4],7.42 µM (active)
same,SSMD,[5],2.72
same,cell count,[5],6730
same,plate-normalised HSF1 focus index,[5],1.14 (inactive)
O=C(OC1C[C@H]2CC[C@@H](C1)[N+]21CCCC1)C(O)(c1ccccc1)c1ccccc1 (stereo not given in full),outcome,[6],inactive
CC(C)(C)C(=O)OCOP(=O)(COCCn1cnc2c(N)ncnc21)OCOC(=O)C(C)(C)C,AC50,[7],20.9 µM (active)
same,AC50,[8],18.6 µM (active)
same,AC50,[4],20.9 µM (active)
same,AC50,[6],16.6 µM (active)
same,outcome,[9],inactive
Cc1c(C(=O)NN2CCCCC2)nn(-c2ccc(Cl)cc2Cl)c1-c1ccc(Cl)cc1,AC50,[7],20.9 µM (active)
same,AC50,[10],18.6 µM (active)
same,outcome,[9],inactive
CCCCCCCCOc1ccccc1C(=O)Nc1ccc(C(=O)OCC[N+](C)(CC)CC)cc1,outcome,[7],inactive
Cc1ccc(-c2ncc(Cl)cc2-c2ccc(S(C)(=O)=O)cc2)cn1,outcome,[8],inactive
same,outcome,[10],inactive
same,outcome,[9],inactive
O=C(O)c1c(Cl)c(Cl)c(Cl)c(Cl)c1-c1c2cc(I)c(=O)c(I)c-2oc2c(I)c(O)c(I)cc12,AC50,[7],16.6 µM (active)
same,AC50,[8],6.61 µM (active)
same,AC50,[4],3.32 µM (active)
same,AC50,[10],8.33 µM (active)
C[C@]12CC[C@@H]3c4ccc(O)cc4C[C@@H](CCCCCCCCCS(=O)CCCC(F)(F)C(F)(F)F)[C@H]3[C@@H]1CC[C@@H]2O (stereo not given in full),outcome,[7],inactive
same,outcome,[4],inactive
same,outcome,[6],inactive
same,outcome,[10],inactive
same,outcome,[9],inactive
same,SSMD,[5],2.09
same,cell count,[5],7000
same,plate-normalised HSF1 focus index,[5],1.13 (inactive)
O=C(Nc1cccc2c(=O)cc(-c3nn[nH]n3)oc12)c1ccc(OCCCCc2ccccc2)cc1,outcome,[6],inactive
COC(=O)N[C@H](C(=O)N[C@@H](Cc1ccccc1)[C@@H](O)CN(Cc1ccc(-c2ccccn2)cc1)NC(=O)[C@@H](NC(=O)OC)C(C)(C)C)C(C)(C)C,outcome,[7],inactive
same,outcome,[6],inactive
COc1cc(NCc2ccc3nc(N)nc(N)c3c2C)cc(OC)c1OC,AC50,[8],7.42 µM (active)
same,AC50,[4],2.95 µM (active)
same,AC50,[6],20.9 µM (active)
same,AC50,[10],2.63 µM (active)
O[C@@H](CNC[C@H](O)[C@H]1CCc2cc(F)ccc2O1)[C@@H]1CCc2cc(F)ccc2O1,outcome,[7],inactive
